Screening data deposited in PubChem BioAssay by several laboratories.
Rows were chosen to be rich in hits. Some 1.5% of all compounds tested hit in one or more screens of this group.
IDE cell inh – cellular human IDE inhibition. inhibition, % at 5.59 µM. HEK cells, FAbetaB cleavage, fluorescence polarization. 320,000 tested, 0.41% active;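 active means percent inhibition above the average of all tested compounds plus 3 SD, set per screening campaign, cut at about 16% in these data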;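 further: IDE supplied by intact live HEK cells; FP after avidin binding of uncleaved biotin substrate so inhibition keeps polarization high; 0% = DMSO wells and 100% = 60 µM reference IDE inhibitor Ii1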
Target sequence (P14735 whole entry, looked up): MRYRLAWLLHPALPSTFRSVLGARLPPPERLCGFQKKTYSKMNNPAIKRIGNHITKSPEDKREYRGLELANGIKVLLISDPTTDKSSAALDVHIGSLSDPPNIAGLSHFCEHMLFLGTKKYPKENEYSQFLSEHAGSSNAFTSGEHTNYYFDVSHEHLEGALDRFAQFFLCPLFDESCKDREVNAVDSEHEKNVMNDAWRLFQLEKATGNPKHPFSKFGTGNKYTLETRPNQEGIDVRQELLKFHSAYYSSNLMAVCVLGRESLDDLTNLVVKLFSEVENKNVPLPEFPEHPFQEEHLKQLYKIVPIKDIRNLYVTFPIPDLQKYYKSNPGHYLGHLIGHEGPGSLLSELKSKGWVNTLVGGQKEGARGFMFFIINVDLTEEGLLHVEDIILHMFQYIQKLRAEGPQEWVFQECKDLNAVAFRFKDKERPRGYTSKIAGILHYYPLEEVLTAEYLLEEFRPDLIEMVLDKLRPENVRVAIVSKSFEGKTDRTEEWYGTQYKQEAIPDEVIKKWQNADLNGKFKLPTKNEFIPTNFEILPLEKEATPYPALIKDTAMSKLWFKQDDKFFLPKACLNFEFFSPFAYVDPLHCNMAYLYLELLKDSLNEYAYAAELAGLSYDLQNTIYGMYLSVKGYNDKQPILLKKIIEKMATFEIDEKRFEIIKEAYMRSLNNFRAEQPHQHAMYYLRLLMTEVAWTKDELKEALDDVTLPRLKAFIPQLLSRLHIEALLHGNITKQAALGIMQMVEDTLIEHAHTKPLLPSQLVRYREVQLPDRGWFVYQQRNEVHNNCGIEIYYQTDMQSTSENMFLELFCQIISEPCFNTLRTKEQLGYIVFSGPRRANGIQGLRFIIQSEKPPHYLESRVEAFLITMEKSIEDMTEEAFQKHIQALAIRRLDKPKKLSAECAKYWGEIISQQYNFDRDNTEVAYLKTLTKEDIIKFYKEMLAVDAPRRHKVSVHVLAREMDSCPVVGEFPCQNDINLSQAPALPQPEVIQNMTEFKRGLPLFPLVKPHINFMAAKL
GLD-1 TGE inh – GLD-1-TGE RNA interaction inhibition (C. elegans). Q17339. purified GLD-1 + fluorescein TGE RNA, fluorescence polarization. inhibition, % at 5.96 µM. 320,000 tested, 0.44% active. AID 2280;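 active means percent inhibition above a per-plate cutoff, the plate mean of test compounds plus 3 SD, cut at about 30% in these data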;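 further: 0% = DMSO wells with GLD-1 and probe and 100% = wells lacking GLD-1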
IDE cell activ – IDE (human) activation, cell-based; 340,000 tested, 0.073% active; HEK cells, FAbeta-B cleavage, fluorescence polarization; 0% vehicle, 100% cell-free pure enzyme wells; activation, % at 5.96 µM; P14735;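 active means activation above the mean of all tested compounds plus 3 SD, set per screening campaign, cut at about 17% in these data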
BCLXL inh – inhibitors of human Bcl-xL; Q07817; GST-Bcl-xL / FITC-Bim BH3 peptide fluorescence polarization; inhibition, % at 10.9 µM; 320,000 tested, 0.7% active; AID 2129;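 active means inhibition above the mean of all tested compounds plus 3 SD, cutoff set per campaign, cut at about 30% in these data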;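 further: 0% = DMSO wells and 100% = unlabeled Bim-BH3 peptide competitor; inhibitors lower millipolarization by displacing the labeled peptide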
MEX-5 binding – C. elegans MEX-5 TCR-2 RNA binding activity; Q9XUB2; MEX-5/FITC-TCR2 RNA binding, fluorescence polarization; hits give low values; activity score (negative = inhibition of binding), % at 10 µM; 300,000 tested, 0.38% active;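 active means inhibition past about -25% in most replicates, and total fluorescence under double the plate's negative control median, limit read from the data; inconclusive means replicates evenly split on the limit, or fluorescence at least double controls; inactive means too little inhibition in most replicates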;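 further: 0% = DMSO and -100% = 5 µM competing unlabeled TCR2 RNA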
MCL1 BIM primary – disrupts human MCL1 binding to BIM-BH3 peptide; Q07820; GST-MCL1 / FITC-Bim-BH3 fluorescence polarization; inhibition, % at 10.9 µM; 320,000 tested, 0.68% active; AID 2057;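 active means inhibition above the mean inhibition of all tested compounds plus 3 SD, set per campaign, cut at about 40% in these data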;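 further: 0% = DMSO wells and 100% = unlabeled Bim-BH3 peptide control; higher means more loss of mP so more displacement of Bim peptide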
* = called active by the depositor; ? = inconclusive; nt = not tested or not shown.

SMILES	IDE cell inh	GLD-1 TGE inh	IDE cell activ	BCLXL inh	MEX-5 binding	MCL1 BIM primary
N#Cc1c(-c2ccc(Cl)cc2)c2c([nH]c1=O)-c1ccccc1OC2	16*	2	-1	12	-28*	5
COc1ccc(N2C(=O)CSC2c2ccc(F)cc2)cc1 (stereo not given)	-1	-7	2	2	1	3
CC(=O)N1C(=O)c2cccc3cccc(c23)C(=O)N1C(C)=O	0	-2	nt	-3	0	-3
CN(Cc1ccccc1)C(=O)c1ccc(NC(=O)Cc2ccc(NC(=O)C3CCCN(S(=O)(=O)c4cccc([N+](=O)[O-])c4)C3)cc2)cc1 (stereo not given)	nt	nt	4	nt	nt	nt
Cn1c(/N=C/c2c(O)ccc3ccccc23)nc2ccccc21	5	5	-3	36*	nt	34
Cc1ccc(-c2nnc(SCc3nc4ccccc4[nH]3)n2Cc2ccco2)cc1	0	0	-9	-4	-2	-2
CCC(C)(C)NC(=O)C(c1ccccc1Cl)N(Cc1cccnc1)C(=O)CCC(=O)Nc1cc(C)on1 (stereo not given)	0	-4	-1	10	-1	5
COc1cccc(N=Cc2ccc(O)cc2O)c1	3	24	2	43*	-1	43*
COC(=O)C1=NN(C(=O)c2ccc(C)cc2)C(O)(c2ccc(Cl)cc2)C1 (stereo not given)	4	-7	nt	1	-40*	-6
Cc1cccc(C(=O)Nc2cccc3cccnc23)c1	nt	nt	-1	nt	-3	nt
CN(C)c1ccc(-c2nnc(-c3ccc(S(=O)(=O)C(F)F)cc3)o2)cc1	1	3	-2	16	-34*	12
CC(OC(=O)c1cccc(O)c1)C(=O)N(C)Cc1ccccc1 (stereo not given)	2	5	-4	-7	-2	-7
COc1ccc(N2CCN(c3ccc(NC(=O)/C=C\C(=O)O)cc3)CC2)cc1	-2	13	7	22	2	23
CCn1c(/N=C/c2ccc(OC)cc2O)nc2ccccc21	-4	-3	4	-3	0	-3
NC1=NC[C@H](CC2CCCCC2)N1CCc1cc(C(F)(F)F)cc(C(F)(F)F)c1	3	-2	26*	1	2	3
Cc1ccc(NS(=O)(=O)c2ccc(C(=O)OCC(=O)NCC3CCCO3)cc2)cc1 (stereo not given)	-2	1	3	3	0	4
COCc1cc(=O)n2[nH]c(SCc3ccccc3)nc2n1	-3	-2	0	31*	-2	7
COc1ccc(C=C(c2nc3ccccc3s2)c2nc3ccccc3s2)cc1O	3	32*	-4	11	-3	-5
C[C@@H]1O[C@@H](Oc2c(-c3cc(O)c(O)c(O)c3)oc3cc(O)cc(O)c3c2=O)[C@H](O)[C@H](O)[C@H]1O	6	1	-3	18	-58*	24
CCCOc1ccc(C(=O)CCC(=O)OCC(=O)Nc2cccc(S(N)(=O)=O)c2)cc1	nt	nt	-4	nt	nt	nt
Oc1ccc(CCNc2c3ccccc3nc3ccccc23)cc1O	0	0	-6	18	-39*	23
O=C(c1ccc(Cl)cc1)C1C2C(=O)N(c3ccccc3)C(=O)C2C2CCCN21 (stereo not given)	nt	nt	4	nt	-29*	nt
CC1(C(=O)N2CCN(c3ccc([N+](=O)[O-])cc3)CC2)CC1(Cl)Cl (stereo not given)	1	64*	-2	7	1	4
CN(Cc1ccccc1F)C(=O)CN1C(=O)NC2(CCc3ccccc32)C1=O (stereo not given)	nt	nt	3	nt	nt	nt
CNC(=O)/C(C#N)=C/c1ccc(-c2nc3ccccc3s2)o1	-3	6	nt	10	-67*	11
SMILES	IDE cell inh	GLD-1 TGE inh	IDE cell activ	BCLXL inh	MEX-5 binding	MCL1 BIM primary
O=C(c1cc(F)ccc1F)C1CCCN(C(=O)CCc2cnccn2)C1 (stereo not given)	-1	-1	0	-2	0	1
Cc1ccc(C(=O)/C=C/c2c[nH]c3ccccc23)cc1	-1	-18	-5	1	-3	-7
Cc1[nH]c(=O)c(C#N)c2c1COC(C)(C)C2	3	3	3	0	3	1
Oc1ccc(C=Nc2cccc3ncccc23)c(O)c1	5	55*	0	29	1	29
C[C@H](O)[C@H](O)[C@H]1CNc2nc(N)[nH]c(=O)c2N1	-2	20	1	33*	-11	28
CCc1c(C)nc2nc(SCc3ccccc3)[nH]n2c1=O	-2	1	2	4	0	8
COc1ccc(/C=C/C(=O)c2c(C)cc(C)[nH]c2=O)c2ccccc12	-4	-7	4	-3	-28*	-14
O=C1ON=C(c2ccccc2)/C1=C/c1ccco1	12	2	-9	-2	-6	-13
Cc1cc(C)c2nc(/N=C(\N)NC(=O)Nc3ccccc3)nc(C)c2c1	-5	-4	4	2	-5	1
CCOC(=O)N1CCN(c2nc(-c3ccc(F)cc3)cs2)CC1	17*	1	-7	-1	2	-6
CC1=CC(C)(C)Nc2ccc(C)cc21	-4	7	3	5	-5	4
Cc1cc(C)c(S(=O)(=O)N2CCOC2CNC(=O)C(=O)NCCCn2ccnc2)c(C)c1 (stereo not given)	5	2	-1	-3	nt	3
CCOC(=O)CC(=O)CSc1nc2ccc(C)cc2cc1C#N	-5	83*	-1	29	nt	15
O=C1N=c2ccc([N+](=O)[O-])cc2=C1c1sc(=O)[nH]c1O	3	5	-2	14	-59*	15
COc1cc(NC(=O)CSc2nc3ccccc3n2-c2ccccc2)c(C)cc1[N+](=O)[O-]	0	6	2	4	3	7
Cc1cc(C)c(C2=CC(c3ccccc3)n3ncnc3N2)cc1C (stereo not given)	-2	9	nt	5	-1	-1
S=C(NCCCN1CCOCC1)N1CCN(c2nc(-c3ccc(Cl)cc3)cs2)CC1	23*	3	-14	5	-1	5
O=C1c2cccc3cccc(c23)C(=O)C1(O)O	13	6	-10	11	-59*	3
O=C(NC1CCCCCCC1)c1ccc(Br)cc1	-4	28	nt	68*	1	52*
CCC(=O)OCC(=O)[C@@]1(OC(=O)CC)[C@@H](C)C[C@H]2[C@@H]3CCC4=CC(=O)C=C[C@]4(C)[C@@]3(Cl)[C@@H](O)C[C@@]21C	-1	-2	6	1	nt	7
Cc1ccc(Cl)cc1NC(=O)C1CC1c1ccccc1 (stereo not given)	-1	-1	6	2	-1	2
O=[N+]([O-])c1cc(S(=O)(=O)N2CCCC2)ccc1N/N=C/c1cccnc1	1	-1	1	1	-1	4
Cn1c(CN2CCOCC2)nnc1SCc1ccccc1	2	-2	-15	3	0	-1
COc1ccc(NS(=O)(=O)c2cc(OC)ccc2OC)cc1	6	-2	4	37*	-1	4
CCOc1ccc(NC(=O)Nc2ccc(Cc3ccncc3)cc2)cc1	4	6	-11	36*	0	29
CCN(CC)c1ccc(NS(=O)(=O)c2ccc(-c3ccc(=O)[nH]n3)o2)c(C)c1	-4	4	3	32*	0	32
